# High-throughput results (PubChem BioAssay)
# VP16 counter: VP16 counterscreen qHTS for inhibitors of ROR gamma transcriptional activity | Drosophila S2 Gal4-VP16 UAS-luciferase, luminescence, 20 h | Potency, µM (top dose mostly 53.6 µM), for inactives: at the highest dose activity, negative = inhibition, hits mostly inhibitors | 3.5% of 310,000 active | AID 2546, 2010;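 also: Gal4-VP16 expression switched on by copper sulfate through the metallothionein promoter; nearly all actives have a fitted effect of over 50% in size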
# ALDH1A1 block: qHTS Assay for Inhibitors of Aldehyde Dehydrogenase 1 (ALDH1A1); Potency, µM (top dose mostly 75.3 µM), without a hit: at the highest dose activity, negative = inhibition, hits mostly inhibitors; Purified ALDH1A1, NADH fluorescence, propionaldehyde substrate; 7.3% of 220,000 active; Aldehyde dehydrogenase 1A1 (Homo sapiens), P00352; active = well fitted inhibition curve with a large enough effect, not every such curve was filed as active; inconclusive = small, poorly fitted or top-dose-only effect, or another doubt; inactive = no such curve, though single readings can be large or run the other way;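 also: plate controls were no enzyme wells and a reference inhibitor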
# Target sequence (P00352 whole entry, looked up): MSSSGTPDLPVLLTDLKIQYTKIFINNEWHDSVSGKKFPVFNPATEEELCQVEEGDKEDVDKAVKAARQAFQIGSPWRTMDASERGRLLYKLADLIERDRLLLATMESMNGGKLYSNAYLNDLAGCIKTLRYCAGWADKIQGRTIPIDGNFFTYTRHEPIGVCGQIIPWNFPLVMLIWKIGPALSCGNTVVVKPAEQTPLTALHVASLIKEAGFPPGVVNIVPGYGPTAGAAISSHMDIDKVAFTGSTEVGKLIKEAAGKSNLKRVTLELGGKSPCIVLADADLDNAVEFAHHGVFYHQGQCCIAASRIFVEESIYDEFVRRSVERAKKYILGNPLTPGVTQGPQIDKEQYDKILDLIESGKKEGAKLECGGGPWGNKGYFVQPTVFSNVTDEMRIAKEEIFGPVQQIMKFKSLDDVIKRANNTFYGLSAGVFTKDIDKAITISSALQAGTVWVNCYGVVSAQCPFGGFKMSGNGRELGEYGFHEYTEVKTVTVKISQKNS
# PLK1 PBD block: qHTS for Inhibitors of PLK1-PDB (polo-like kinase 1 - polo-box domain): Primary Screen. Plk1 PBD binding of FITC phosphopeptide, fluorescence polarization. Serine/threonine-protein kinase PLK1 (Homo sapiens), P53350. 2.8% of 360,000 active. Potency, µM, for the others: max response, negative = inhibition, hits mostly inhibitors; also: series mostly up to about 57 µM; nearly all actives have a fitted effect of over 65% in size
# Sfp inh: qHTS Assay for Inhibitors of Bacillus subtilis Sfp phosphopantetheinyl transferase (PPTase); Biochemical Sfp PPTase activity, qHTS; Potency, µM, without a hit: largest response in the series, negative = inhibition, most hits filed as inhibitors; 3.5% of 310,000 active; AID 1490, 2009;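 also: the enzyme is Sfp with the accession as filed and its product quenches rhodamine fluorescence; 0% = enzyme reaction without inhibitor and -100% = no enzyme wells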
#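 Step 1, compound plus 15 nM Sfp-PPTase, 15 min, room temperature. Step 2, add rhodamine-CoA (5 uM) and BHQ-2-YbbR (12.5 uM). Step 3, read 525/598 nm fluorescence at 0 and 30 min.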
# RORg inh: qHTS for inhibitors of ROR gamma transcriptional activity; Nuclear receptor ROR-gamma (Mus musculus), P51450; Drosophila S2 Gal4-RORgamma UAS-luciferase reporter, 20 h; Potency, µM (titrated, usually from 53.6 µM), without a hit: top-dose activity change, negative = inhibition, most hits filed as inhibitors; 5.4% of 310,000 active; also: nearly all actives have a fitted effect of over 60% in size
#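 Drosophila S2 cells stably expressing Gal4-DBD/mouse RORγ fusion under metallothionein promoter plus UAS-luciferase; compound 1 h, then 700 uM CuSO4 induction for 20 h at ambient temperature; inhibition read as reduced luminescence.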
# Starred values were filed as active, the others as inactive; ? = inconclusive; nt = not tested or not shown; [ ] = dose if it differs, or a comment. A selection: hits, their analogues and other compounds. The true share with any hit is near 12%. Unless noted, calls follow the shape of the dose curve; as a rule, active = well fitted curve in the direction sought with a large enough effect; inconclusive = small, poorly fitted or top-dose-only effect, or another doubt; inactive = no such curve, though single readings can be large; an effect the other way counts as inactive or inconclusive. Unless noted, % is scaled to controls: 0 for no effect and ±100 for the full control effect; potency is read from the fitted curve at half-maximal effect.
SMILES,VP16 counter,ALDH1A1 block,PLK1 PBD block,Sfp inh,RORg inh
CCOC(=O)c1c(-c2ccc(C)o2)csc1NC(=S)NC(=O)c1cccs1,2.5µM*,18µM*,-11%,?,1.4µM*
CCCCOCCOCCSC#N,-8%,-4%,nt,nt,8%
COc1ccc(NCc2nc3ccccc3n2CCOc2ccccc2)cc1,-15%,-11%,-14%,-8%,16µM*
CC(C)OC(=O)c1ccc(NC(=O)c2cncc(Br)c2)cc1,-10%,18µM*,-1%,11%,?
CCOC(=O)C1(CC)NC(c2ccco2)C2C(=O)N(c3ccc(C)cc3)C(=O)C21 (configuration not stated),-2%,14µM*,-23%,-9%,-5%[10 µM]
COC(=O)N/N=C/c1cc(N=Nc2ccccc2Cl)ccc1O,16µM*,nt,?,-13%,4µM*
CCC(CC)C(=O)c1c[nH]c(C(=O)O)c1,-3%,8%,-10%,7%,-3%
COc1ccc(CN2C(=O)c3ccccc3C2c2nnnn2-c2ccc3c(c2)OCCO3)cc1OC (configuration not stated),nt,nt,1%,nt,nt
COc1ccccc1N1CCN(S(=O)(=O)CCNC(=O)CCc2ccccc2)CC1,nt,nt,4%,nt,nt
Cc1nn2c3c(cnc2c1-c1ccccc1)C(=O)CC(c1ccco1)C3 (configuration not stated),?,25µM*,1%,89µM*,23%[10 µM]
CC(=O)c1cccc(-c2ccnc3c2CC(C(=O)Nc2cccc(C(F)(F)F)c2)O3)c1 (configuration not stated),nt,nt,-4%,nt,nt
CC(C)NC(=O)C1(C)CSCC(=O)N1CCCN1CCOCC1 (configuration not stated),nt,nt,-15%,nt,nt
O=c1[nH]c(CN2CCc3ccccc32)nc2scc(-c3cccs3)c12,-10%,25µM*,-4%,0%,2%
Cc1nnc(NC(=O)C2CCCO2)s1 (configuration not stated),2%,8.9µM*,?,-6%,2%
O=C(NC(=S)NC1C2CC3CC(C2)CC1C3)c1ccccc1 (configuration not stated),1.8µM*,nt,-1%,32%,1.6µM*
O=C(/C=C/c1ccc(-c2ccccc2[N+](=O)[O-])o1)c1ccc(Br)cc1,2%[0.365 µM],7.1µM*,-14%,-1%,2%
CC(Cc1ccc(O)c(O)c1)C(C)Cc1ccc(O)c(O)c1 (configuration not stated),0%,28µM*,-16%,40µM*,0%
O=C(NC[C@H](O)c1ccccc1)c1ccccc1,-4%,-1%,nt,14%,8%
CCn1c(-c2cccn(Cc3ccccc3)c2=O)n[nH]c1=S,8%,-3%,-14%,19%,-32%
Cc1ccc(CNCc2cc3c(C(C)(C)C)nn(-c4ccccc4)c3[nH]c2=O)cc1,13µM*,-6%,-5%,12%,?
O=C(Cn1cnc2c(nnn2Cc2ccccc2F)c1=O)NCC1CCCO1 (configuration not stated),-17%,-5%,4%,9%,-16%
Oc1c(Br)cc(Br)cc1C=NCc1ccc(F)cc1,?,?,?,-48%,10µM*
S=C(Nc1ccccc1)N1N=C(c2cccs2)CC1c1cccs1 (configuration not stated),-5%,?,12µM*,-7%,?
C/C(=N/O)c1ccccn1,1%,7%,-7%,40µM*,-28%
COC(=O)c1cc(=O)n(CCc2ccc(OC)cc2)c(=Nc2ccc(F)c(Cl)c2)s1,3%,-2%,-2%,0%,8%
SMILES,VP16 counter,ALDH1A1 block,PLK1 PBD block,Sfp inh,RORg inh
Cc1nn(CC(=O)N(C)C2(C#N)CCCCC2)c(C)c1[N+](=O)[O-],nt,nt,-6%,nt,nt
CCOC(=O)N1CCN(C2CC(=O)N(c3ccc(Cl)c(Cl)c3)C2=O)CC1 (configuration not stated),2%,14µM*,-13%,-3%,14%
CCOc1ccc(C2C(C#N)=C(N)SC(N)=C2C#N)cc1OC,0%,?,nt,50µM*,?
CCc1ccc(CNC(=O)c2ccc(OC3CCN(C(=O)COC)CC3)cc2)nc1,5%,nt,-3%,-1%,-17%
C[N@@+]1(Cc2ccc(Cl)c(Cl)c2)CCC[C@@H]1c1ccc[n+](Cc2ccc(Cl)c(Cl)c2)c1,nt,11%[13.5 µM],nt,nt,nt
O=S(=O)(Nc1cccc2cccnc12)c1ccccc1,3.5µM*,nt,-7%,4%,2µM*
Cn1c(Cn2c(=O)sc3ccccc32)nnc1SCC(=O)N1CCc2ccccc21,-3%,3%,-5%,18%,-35%
CCc1c2c(nc3c(C(C)C)cccc13)-c1cccc(=O)n1C2,1%,?,nt,50µM*,-4%
CCn1c(=O)c(=O)[nH]c2cc(C(=O)NC(C)c3ccc(S(N)(=O)=O)cc3)ccc21 (configuration not stated),4%,nt,-25%,2%,12%
CCOC(=O)C1=C(c2ccccc2)NC(N)=NC1c1ccc(OCc2ccc(C(=O)OC)cc2)cc1 (configuration not stated),1%,nt,-8%,79µM*,-27%
CCOC(=O)N1CCN(c2ccnc3cc(Cl)ccc23)CC1,-11%,nt,-6%,12%,-13%
C/C(=N\NC(=O)c1ccc(Br)o1)c1cc2c(cc1NC(=O)CCC(=O)O)OCO2,0%,nt,10%,45µM*,3%
CSc1cccc(NC(=O)/C=C/c2ccco2)c1,?,3.2µM*,?,56µM*,30%
O=C(O)c1c(C(=O)O)c(-c2ccc(Cl)c(Cl)c2)n2c1CSC2,-8%,nt,11µM*,1%,15%
CCOCCCn1c(SCC(=O)Nc2ccc3[nH]c(=O)[nH]c3c2)nc2ccccc2c1=O,nt,nt,-1%,nt,nt
COc1ccc(C2NC(=O)NC(O)(C(F)(F)F)C2C(=O)c2ccc(F)cc2)cc1 (configuration not stated),11%,?,-3%,24%,4%
CN(C)CC/C=C1\c2cc(F)ccc2CSc2ccccc21,?,5%,-7%,79µM*,?
CCN(CC)C(=O)c1ccc(S(=O)(=O)c2ccccc2)cc1,4%,nt,-5%,10%,-10%
S=c1[nH]nc(COc2ccccc2)n1/N=C/c1ccccc1Br,?,nt,?,2%,8.9µM*
Cc1sc2nc(SCC(=O)NCc3cccs3)[nH]c(=O)c2c1C,-2%,6%,-5%,5%,-42%
O=C(COc1cccc2ccccc12)N/N=C/c1ccccc1OCc1ccc(C(=O)O)cc1,-6%,-10%,27µM*,-18%,?
CC(C)c1cc(Cn2c3ccccc3c(=O)n2C(C)Cn2cc(CCCC#N)nn2)on1 (configuration not stated),nt,nt,-4%,nt,nt
COc1cccc(Cn2c(=O)c(-c3cn(C)c4ccccc34)nc3cnc(N4CCOCC4)nc32)c1,2%,?,nt,12%,6%
